# According to the supplement of paper PMC10127200:
# Where a name gives a salt, the structure may show the parent alone.
# Assays:
# Test in all cases: Euclidean distance of Cell Painting phenotypic profile (signed KS, 77 features) to DMSO centroid (dimensionless distance); 5 or 10 uM (library dependent); higher = stronger phenotypic change vs DMSO (phenoactivity)
# Settings in all cases: 48 h
# 786-O = tested on: 786-O
# Procedure, shortened: (§1)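 Library compounds were applied at 10 or 5 uM, depending on the library, with 0.1% DMSO final, for 48 h to five cancer lines and a healthy fibroblast line. After staining, cells were imaged confocally at 20X across 9 fields per well, and Harmony extracted 77 features, each scored as a signed Kolmogorov-Smirnov statistic against vehicle wells on the same plate. Phenoactivity is the Euclidean distance between each profile and the median vehicle profile, with profiles first plate-position corrected, correlation-weighted and averaged over replicates at the top dose.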
# A549 = tested on: A549
# Procedure, shortened: as §1
# DU145 = tested on: DU145
# Procedure, shortened: as §1
# FB = tested on: FB
# Procedure, shortened: as §1
# HEPG2 = tested on: HEPG2
# Procedure, shortened: as §1
# OVCAR4 = tested on: OVCAR4
# Procedure, shortened: as §1
SMILES,Euclidean distance (786-O),Euclidean distance (A549),Euclidean distance (DU145),Euclidean distance (FB),Euclidean distance (HEPG2),Euclidean distance (OVCAR4)
CC(C)Nc1cc(-c2c[nH]c(C(=O)N[C@H](CO)c3cccc(Cl)c3)c2)c(Cl)cn1,2.42,4.11,3.64,3.51,1.79,3.1
OCC1OC(OC2OC(CO)C(O)C(O)C2O)C(O)C(O)C1O [D-(+)-Trehalose Anhydrous],1.42,1.05,1.04,1.26,0.946,0.855
COc1ccc(S(=O)(=O)N(C(C)=O)c2ccccc2/C=C/c2cc[n+]([O-])cc2)cc1,2.93,2.94,4.01,2.75,3.08,2.97
COc1ccc([C@]2(C#N)CC[C@@H](C(=O)O)CC2)cc1OC1CCCC1 [Cilomilast],1.31,0.842,1.35,1.14,1.3,1.53
COC(=O)c1ccccc1O [Methyl salicylate],0.625,0.514,0.585,0.713,0.768,0.636
NCCc1ccc(O)c(O)c1 [Dopamine HCl],1.84,0.481,0.944,1.26,0.844,3.26
COCCCOc1ccnc(C[S+]([O-])c2nc3ccccc3[nH]2)c1C (configuration not stated) [Rabeprazole],1.5,0.662,0.942,1.03,1.49,0.928
CO[C@H]1C[C@@H]2CC[C@@H](C)[C@@](O)(O2)C(=O)C(=O)N2CCCC[C@H]2C(=O)O[C@H]([C@H](C)C[C@@H]2CC[C@@H](OCCO)[C@H](OC)C2)CC(=O)[C@H](C)/C=C(\C)[C@@H](O)[C@@H](OC)C(=O)[C@H](C)C[C@H](C)/C=C/C=C/C=C/1C [Everolimus (RAD001)],2.45,1.83,2.74,3.19,1.73,1.9
N[C@@H](CC(=O)N1CCn2c(nnc2C(F)(F)F)C1)Cc1cc(F)c(F)cc1F [Sitagliptin phosphate monohydrate],0.554,0.819,1.11,0.644,0.395,0.956
CCCOc1ccc(S(=O)(=O)NCCC2CCCN2C)cc1-c1nc2c(CCC)nn(C)c2c(=O)[nH]1 (configuration not stated) [Udenafil],1.13,1.12,1.49,1.77,1.61,1.41
CC1=C(C(=O)OC2CCCCC2)C(c2ccc([N+](=O)[O-])cc2)C2=C(CC(C)(C)CC2=O)N1 (configuration not stated),2.98,3.4,1.52,2.71,2.03,2.99
C=CC1=C(C(=O)O)N2C(=O)[C@@H](NC(=O)/C(=N\OCC(=O)O)c3csc(N)n3)[C@H]2SC1 [Cefixime],1.35,0.916,0.778,1.38,0.6,1.73
CC1(C)S[C@@H]2[C@H](NC(=O)Cc3ccccc3)C(=O)N2[C@H]1C(=O)O [Benzylpenicillin potassium],1.15,0.89,1.18,0.93,0.711,1.48
CCOC(=O)n1ccn(C)c1=S [Carbimazole],1.03,1.11,1.2,0.945,0.319,1.09
CC(C)[C@H](C(=O)Nc1ccc(C(=O)NO)cc1)c1ccccc1,3.25,4.55,3.1,4.34,4.16,3.22
C[C@]12CCCN1CC1=NNC(=O)c3cc(F)cc4[nH]c2c1c34 [Pamiparib (BGB-290)],1.52,1.68,1.44,1.48,2.36,1.71
N#Cc1ccc(C(c2ccc(C#N)cc2)n2cncn2)cc1 [Letrozole],3.04,1.88,1.67,3.14,1.48,2.31
COc1ccccc1OCCNCC(O)COc1cccc2[nH]c3ccccc3c12 (configuration not stated) [Carvedilol Phosphate],2.5,2.28,1.98,1.66,2.55,1.81
CCCCOc1ccc(OCCCN2CCOCC2)cc1 [Pramoxine HCl],1.3,0.99,1.08,0.528,0.51,1.2
COC(=O)C1=CO[C@@H](O)[C@@H]2C(CO)=CC[C@H]12 [Genipin],1.19,1.13,0.882,1.15,0.828,1.35
N=C(N)NC(=N)NCCc1ccccc1 [Phenformin HCl],1.03,1.71,1.14,1.15,1.56,0.844
COC1=C2C[C@@H](C)C[C@H](OC)[C@H](O)[C@@H](C)/C=C(\C)[C@H](OC(N)=O)[C@@H](OC)/C=C\C=C(/C)C(=O)NC(=CC1=O)C2=O [Geldanamycin],2.87,3.3,3.52,3.35,1.8,2.91
CS(=O)(=O)c1ccc(C(=O)Nc2ccc(Cl)c(-c3ccccn3)c2)c(Cl)c1 [Vismodegib (GDC-0449)],1.82,1.01,0.671,1,0.631,0.924
CSCCNc1nc(SCCC(F)(F)F)nc2c1ncn2[C@@H]1O[C@H](COP(=O)(O)OP(=O)(O)C(Cl)(Cl)P(=O)(O)O)[C@@H](O)[C@H]1O [Cangrelor Tetrasodium],1.09,1.07,0.563,1.25,0.767,0.58

SMILES,Euclidean distance (786-O),Euclidean distance (A549),Euclidean distance (DU145),Euclidean distance (FB),Euclidean distance (HEPG2),Euclidean distance (OVCAR4)
CN1[C@@H]2CC[C@H]1C[C@@H](OC(=O)c1c[nH]c3ccccc13)C2 [Tropisetron],1.17,1.76,1.05,1.46,1.1,1.17
Cc1cc(C)c(/C=C2\C(=O)Nc3ccccc32)[nH]1 [Semaxanib (SU5416)],2.05,1.16,1.09,1.08,0.527,0.885
COC(=O)N[C@H](C(=O)N1CC2(CC2)C[C@H]1c1nc(-c2ccc3c(c2)C(F)(F)c2cc(-c4ccc5[nH]c([C@@H]6[C@H]7CC[C@H](C7)N6C(=O)[C@@H](NC(=O)OC)C(C)C)nc5c4)ccc2-3)c[nH]1)C(C)C [Ledipasvir (GS5885)],1.65,1.83,1.33,1.94,1.09,1.18
CCCCCCCCCCCCCCCCOc1nc2ccc(C)cc2c(=O)o1 [Cetilistat],1,1.33,0.996,0.737,0.864,0.764
CCN[C@H]1CN(CCCOC)S(=O)(=O)c2sc(S(N)(=O)=O)cc21 [Brinzolamide],1.5,1.1,1.06,1.48,0.663,2.07
CC1=C[C@H](O)CC(C)(C)[C@H]1/C=C/C(C)=C/C=C/C(C)=C/C=C/C=C(C)/C=C/C=C(C)/C=C/C1=C(C)C[C@@H](O)CC1(C)C [lutein],0.901,0.452,1.78,0.947,1.18,1
CCCCOC(=O)c1ccc(O)cc1 [Butylparaben],1.05,1.03,1.11,1.03,0.462,1.66
CN(C)CCOC(C)(c1ccccc1)c1ccccn1 (configuration not stated) [Doxylamine Succinate],1.09,0.709,1.18,1.42,0.475,1.14
CCCCC/C=C\C/C=C\CCCCCCCC(=O)O [Linoleic acid],0.927,1.38,1.02,1.3,0.86,1.11
CCCCOc1cc(C(=O)OCCN(CC)CC)ccc1N [Oxybuprocaine HCl],1.13,0.889,1.18,0.902,0.935,1.1
CCCCCCCN(CC)CCCC(O)c1ccc(NS(C)(=O)=O)cc1 (configuration not stated) [Ibutilide Fumarate],1.19,0.555,1.13,1.27,1.2,1.47
CC(C)(Oc1ccc(Cl)cc1)C(=O)O [Clofibric Acid],0.903,0.74,0.644,0.793,0.498,0.547
COc1cccc(OC)c1C(=O)OCc1cc(O)ccc1O[C@@H]1O[C@H](CO)[C@@H](O)[C@H](O)[C@H]1O [Curculigoside],0.665,0.731,0.819,0.662,0.446,1.36
CNC(=O)[C@H](Cc1c[nH]c2ccccc12)NC(=O)[C@@H](CC(=O)NO)CC(C)C [Ilomastat (GM6001. Galardin)],1.02,1.06,1.22,0.836,0.633,1.3
COc1c(C)c(C(=O)c2ccc(N)c(C(=O)O)c2)n2ccccc12,0.838,1.03,0.919,1.47,0.969,1.32
O=C(O)CCc1ccc(NCc2cccc(Oc3ccccc3)c2)cc1,1.31,1.43,1.69,1.47,1.25,1.53
C#CCN[C@@H]1CCc2ccccc21 [Rasagiline Mesylate],1.19,0.608,0.782,0.686,1.01,1.18
CN(C)C(=O)c1ccc(S(=O)(=O)c2ccc(NC(=O)[C@@](C)(O)C(F)(F)F)c(Cl)c2)cc1,0.701,1.81,0.801,0.955,2,0.57
COc1ccc(-c2cc(=O)c3c(O)cc(O)cc3o2)cc1O [Diosmetin],2.12,1.03,0.892,1.37,1.25,1.26
CNCCc1ccccn1 [Betahistine mesylate],0.848,0.566,1.17,0.999,0.422,0.933
CC1=C(C(=O)O)N2C(=O)[C@@H](NC(=O)[C@H](N)C3=CCC=CC3)[C@H]2SC1 [Cefradine],0.837,0.567,0.805,1.14,0.578,0.907
CCOC(=O)C1=C[C@]2(CC)CCCN3CCc4c(n1c1ccccc41)[C@@H]32 [Vinpocetine],1.12,0.68,0.699,0.994,0.98,1.81
CC(C)n1nc(-c2cc3cc(O)ccc3[nH]2)c2c(N)ncnc21,4.59,3.23,2.64,4.3,3.12,4.61
